# Measurements reported in PubChem BioAssay AID1159570 (Broad Institute, 2015).
# Potency and affinity values are given separately. The source made the active and inactive calls. A call without a number means that no potency is given here. No rule for the calls is given here.
# Assay: P. falciparum 3D7-ScDHODH growth inhibitors, dose response, SYBR Green, dry powder samples (AID 1159570)
# Conditions: SYBR Green fluorescence; series mostly up to 19.5 µM
row,SMILES,outcome
1,C[C@@H]1CN([C@H](C)CO)C(=O)c2cccc(NC(=O)c3ccc(-c4nccs4)cc3)c2O[C@H]1CN(C)Cc1ccc(C(F)(F)F)cc1,inactive
2,O=C(NC[C@@H]1CC[C@H]2[C@H](CN2Cc2cc(-c3ccccc3)on2)O1)c1ccc2c(c1)OCO2,inactive
3,COc1cccc(C#Cc2ccc([C@H]3[C@@H](CO)N(C(=O)c4ccccn4)[C@H]3C#N)cc2)c1,inactive
4,Cc1ccccc1-c1ccccc1[C@H]1[C@@H](C#N)N(C(=O)c2ccccc2)[C@@H]1CO,inactive
5,COc1ccc(S(=O)(=O)Nc2ccc3c(c2)CC(=O)N([C@@H](C)CO)C[C@H](C)[C@H](CN(C)S(=O)(=O)c2ccc(OC)cc2)O3)cc1,inactive
